Compound activity: PubChem, National Center for Advancing Translational Sciences (NCATS)
D1 potentiator: enhances dopamine response at the human D1 receptor. AID 504651. HEK293 TREx D1 cells, calcium flux, dopamine EC20 potentiation. potentiation, % at 10 µM. 360,000 compounds, 0.036% hits; in the data active = potentiation above about 30%
TRHR agonist: agonists of human TRH receptor; P34981; TRHR cells, calcium flux fluo-8, FDSS agonist mode; activation, % at 2 µM; 360,000 compounds, 0.18% hits; AID 493084
Target sequence (P34981 whole entry, looked up): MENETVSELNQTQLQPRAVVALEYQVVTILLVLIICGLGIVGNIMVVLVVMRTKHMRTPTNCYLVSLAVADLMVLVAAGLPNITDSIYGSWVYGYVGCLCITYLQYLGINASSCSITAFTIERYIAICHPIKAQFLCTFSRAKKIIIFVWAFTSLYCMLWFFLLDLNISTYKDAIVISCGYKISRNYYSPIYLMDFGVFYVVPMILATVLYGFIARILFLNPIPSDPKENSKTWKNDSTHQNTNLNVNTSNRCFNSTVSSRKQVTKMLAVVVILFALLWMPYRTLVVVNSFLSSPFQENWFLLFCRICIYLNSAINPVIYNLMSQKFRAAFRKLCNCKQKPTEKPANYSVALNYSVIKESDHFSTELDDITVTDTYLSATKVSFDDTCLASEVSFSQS
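TRHR-expressing cells loaded with fluo-8 calcium dye; 23 nL library compound pin-transferred, kinetic FDSS fluorescence (Ex 480/Em 530) recorded about 180 s for agonist-induced calcium release, before a 10 nM TRH EC20 addition for potentiator mode.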
D1 antag: antagonists of human D1 dopamine receptor; activity change, negative = inhibition, % at 10 µM; P21728; 360,000 compounds, 3.2% hits; HEK293 TREx D1 cells, calcium flux, dopamine EC80; active compounds read low; in the data active = activity change below about -30%
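Allosteric or orthosteric antagonism assessed as attenuation of the calcium response to EC80 dopamine, added 180 s after compound, in induced HEK293 Trex D1 cells loaded with no-wash calcium dye.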
D1 ag: activates the human D1 dopamine receptor. 360,000 compounds, 1% hits. HEK293 T-REx D1 cells, calcium flux, agonist mode. AID 504660. P21728. activation, % at 2 µM
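Tetracycline-induced HEK293 TREx D1 cells, force-coupled to calcium signalling, were dye-loaded with a no-wash calcium kit. Compound was pin-added after a 10 s baseline. Fluorescence was read kinetically at 1 cycle/s for 180 s, with calcium rises flagged as agonism.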
TRHR enhancer: TRH receptor (human) allosteric enhancement; AID 493056; TRHR cells, fluo-8 calcium fluorescence, EC20 TRH enhancement; P34981; 360,000 compounds, 0.66% hits; enhancement, % at 2 µM; in the data active = enhancement above about 30%
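TRHR-expressing cells loaded with fluo-8 calcium dye were read kinetically (ex 480/em 530) during compound addition, then stimulated with an EC20 of TRH (10 nM final). Enhancement of the Gq-mediated intracellular calcium response was scored.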
Each line names hits and unclear results; the compound was inactive in the other large screens. Compounds with a hit are over-represented: about 4.7% of the library has one in this group of screens. Rule as the data show it, unless noted: active = activation above about 30%; inactive = the rest.

O=C(Cn1ncn2nc(-c3cccs3)cc2c1=O)NCc1ccc(Cl)cc1	none
Cc1ccc(-c2cc(-c3ccc4c(c3)NC(=O)CO4)nc3c2COc2ccc(C)cc2-3)cc1	none
C/C(=N\NC(=S)NCc1ccccc1)c1ccc2c(c1)OCCO2	D1 antag -31
CN(CCOc1ccc(Cl)cc1)CC(O)c1ccccc1 (centres undefined)	D1 ag 33.3
OCCN1CCN(C(c2ccc(Cl)cc2Cl)c2sc3nc(-c4ccco4)nn3c2O)CC1 (centres undefined)	none (no result: D1 antag)
COc1ccc(Br)cc1CN(C)C(=O)c1cc(Cl)c2c(c1)OCCO2	none
O=C(CNC(=O)C(c1ccccc1)c1ccccc1)N/N=C\c1cccc(O)c1	D1 ag 52
Cc1cccc(OC2CCN(Cc3c(C(=O)N4CCCC4)nc4ccccn34)CC2)c1	D1 antag -44
Fc1ccc(Nc2nc(-c3cccc(Cl)c3)c3c(n2)-c2ccccc2OC3)c(F)c1	none
COc1cc(/C=N/NS(=O)(=O)c2ccc3ccccc3c2)ccc1OCc1ccc(C(=O)O)cc1	D1 antag -30
CCOC(=O)C1CCCN(S(=O)(=O)c2cc(-c3cc(C)no3)ccc2C)C1 (centres undefined)	none
O=C1CC(c2ccco2)Cc2nc(Nc3ccc(F)cc3)ncc21 (centres undefined)	none
COc1cccc(N2CC34C=CC(O3)C(C(=O)O)C4C2=O)c1 (centres undefined)	D1 antag -42
CCOc1ccc(NC(=O)c2c[nH]n3c(=O)cc(C4CCN(C(=O)OC(C)(C)C)CC4)nc23)cc1	D1 antag -32
COc1ccccc1NC(=O)C/C(C)=N/NC(=O)c1ccccn1	D1 antag -38
CC(C)N1CCc2c(sc(NC(=O)c3cc4cc([N+](=O)[O-])ccc4s3)c2C(N)=O)C1	D1 ag 34.8
Cc1ccc(Cl)cc1N1CCN(CCCNC(=O)C2COc3ccccc3C2)CC1 (centres undefined)	D1 antag -37, D1 ag 41
COc1cccc(CC2CC(=O)N(CCc3ccc4c(c3)OCO4)C2=O)c1 (centres undefined)	D1 ag 34
CC(C)N1CCN(Cc2cccn2-c2cccnc2)CC1CCO (centres undefined)	none
O=C(O)/C=C/C(=O)Nc1cccc(C(F)(F)F)c1	none
Cc1ccc(C2=NS(=O)(=O)N(C)C(C(=O)NCc3cccs3)=C2)cc1	none
O=C(O)Cc1sc(Nc2ccccc2)nc1-c1ccccc1	none
CS(=O)(=O)N(CC(=O)Nc1ccc(Br)cc1)c1ccccc1Br	none
Cn1nc(C(=O)NC2CCCC2)c2ccccc2c1=O	none
COc1ccccc1C(=O)NCCC(=O)NCC(c1ccccc1OC)N1CCCC1 (centres undefined)	none
CCn1ccc2cc(S(=O)(=O)N3CCC(C(=O)NCc4ccc(OC(C)C)cc4)CC3)ccc21	none
O=C1C(Cl)=C(Nc2ccc3cn[nH]c3c2)C(=O)c2ccccc21	D1 antag -74
CCOc1ccccc1NC(=O)c1c(NC(=O)c2ccccc2)sc2c1CCCC2	none
COc1ccc(NC(=O)C(=O)NCC(c2ccc3c(c2)OCO3)N2CCN(C)CC2)cc1 (centres undefined)	none
COc1ccc(-c2sc(Nc3ccccc3)n[n+]2-c2ccccc2)cc1Br	D1 antag -30.7
COc1ccc(NC(=O)CSc2nc(-c3cccs3)cc(C(F)(F)F)c2C#N)cc1	none
CC1=CC2=NC(=O)/C(=C\c3cc(C)n(-c4cccc(Cl)c4)c3C)C(=N)N2O1	none
COc1ccc(C(OC(=O)c2ccco2)C(=O)NC(C)(C)C)cc1 (centres undefined)	none
CCOC(=O)C1=C(N)Oc2c(oc(CO)cc2=O)C1c1c(F)cccc1Cl (centres undefined)	D1 antag -64
CCn1c(C)c(C)c2cc(C(=O)NCC(C)c3ccccc3)ccc21 (centres undefined)	none
CCC(=O)Nc1ccc(N/C(N)=N/c2nc(C)cc(C)n2)cc1	none
CC1CC(=O)N(c2ccc(C(C)C)cc2)C(=O)C1	D1 antag -31.6
CCCN(C(=O)CCNC(=O)c1ccc(Cl)cc1)c1c(N)n(Cc2ccccc2)c(=O)[nH]c1=O	D1 antag -31.5 (no result: D1 potentiator)
CC(NC(=O)CSc1nnc(-c2cc3cc(Cl)ccc3o2)n1C)c1ccccc1 (centres undefined)	TRHR enhancer 31.8
CCC1CN(C(=O)N2CCC(C(=O)NCc3cccc(F)c3)CC2)c2cc(C)ccc2O1 (centres undefined)	none
Cc1ccnc(NC(=O)C2CC(=O)N(Cc3ccccc3)C2)c1 (centres undefined)	D1 antag -44
Cc1ccc(S(=O)(=O)N2CCCN(S(=O)(=O)c3ccc(C)cc3)CC2)cc1	D1 antag -34
COc1ccccc1NC(=O)NCC(c1ccco1)N1CCCCC1 (centres undefined)	D1 antag -41
COc1ccc(CSCCNC(=S)Nc2ccccc2)cc1Cl	D1 antag -33.2
Cc1ccc(-c2ccc(CCC(=O)O)n2-c2ccc(C(=O)O)cc2)cc1	none
CC1(C(=O)NCCOc2ccccc2Cl)CC1(Cl)Cl (centres undefined)	D1 antag -65
COc1ccc(NC(=O)CCCN2C(=O)COc3ccc(C)cc32)cc1OC	D1 antag -46
COc1cccc(-c2nnc(NC(=O)c3ccc4ncsc4c3)o2)c1	none
O=C(NC1CCCC1)c1ccc(CS(=O)(=O)Cc2ccccc2F)o1	D1 antag -42.0
CC1=C(C(=O)Nc2ccccc2)C(c2cccnc2)n2nc(SCc3ccccc3Cl)nc2N1 (centres undefined)	D1 antag -35.2
COc1cc2c(cc1OC)C(COc1ccc3c(C)cc(=O)oc3c1)N(C(=O)c1cccc(C)c1)CC2 (centres undefined)	none
COc1ccc(CNC(=O)CN(C2CCCCC2)S(C)(=O)=O)cc1	D1 antag -32.4
CN(C)S(=O)(=O)c1ccc(N2CCCC2)c(C(=O)NC2CCCCC2)c1	none
CC(=O)N1c2ccc(S(=O)(=O)NCC3CCC(C(=O)Nc4cccc(F)c4)CC3)cc2CC1C (centres undefined)	none
Cc1ccc(-c2noc(COc3ccc(Br)c(C)c3)n2)cc1	none
CC1OC(OC2C(OC3C(O[C@H]4CC[C@]5(C)C6C=C[C@]78OC[C@@]9(CC[C@@H](C)[C@H](C)C97)[C@H](O)C[C@@]8(C)[C@]6(C)CC[C@H]5C4(C)C)OC(C)C(O)C3O)OC(CO)C(O)C2O)C(O)C(O)C1O (some centres undefined)	TRHR agonist 58.9, D1 ag 393.9
Cc1cc(-c2ccc(S(=O)(=O)Nc3ccc(Cl)cc3C)cc2)on1	none
O=C(NNC(=O)c1cc(-c2cccc(Br)c2)nc2ccccc12)c1csc(N2CCOCC2)n1	D1 antag -84
O=C(Nc1ccc(Cc2ccncc2)cc1)c1cccc([N+](=O)[O-])c1	none
Cc1ccc(OCC(=O)NCC(=O)OCc2cc(=O)n3nc(CC(C)C)sc3n2)cc1	D1 antag -36
Cc1cc(C)cc(N=c2c([N+](=O)[O-])nn(-c3ccc(Cl)cc3)n2O)c1	none
O=C1Nc2ccccc2N(O)N1c1ccc(S(=O)(=O)Nc2ccccn2)cc1	D1 antag -50
